Experimental data as given in PubChem BioAssay AID504891 (National Center for Advancing Translational Sciences (NCATS), 2011).
Hit rate of the full screen: of about 390,000 compounds, about 35 (0.009%) were called active. Inconclusive results (about 6%) are left out. Calls come from the whole dose curve; as a rule, active = well fitted inhibition curve with a large enough effect in the polarisation, with a control signal flat (not every such curve was filed as active); inconclusive = small, poorly fitted or top-dose-only effect, or effect the other way, or a change in a side signal; inactive = no such curve, though single readings can be large or run the other way; the % refers to the polarisation. The entries come from a sample that favours actives as a whole.

Molecular target: Peptidyl-prolyl cis-trans isomerase NIMA-interacting 1 (Homo sapiens) (UniProt Q13526)
Assay: qHTS Assay to Find Inhibitors of Pin1
Conditions: Pin1 FP peptide displacement, HiFluor488, 10 min; series mostly up to 115 µM; activity, negative = inhibition: at the top concentration
Excerpt: NIH Molecular Libraries Probe Production Network [MLPCN]
NIH Chemical Genomics Center [NCGC]
The unique chemical properties of Pro allow for the adoption of two completely distinct amide bond conformations (cis and trans). Peptidyl-prolyl cis/trans isomerases (PPIases) are evolutionary conserved enzymes that catalyze cis/trans isomerization of peptidyl-prolyl peptide bonds. Distinct from all other PPIases such as cyclophilins and FK506-binding proteins (FKBPs), Pin1 binds a subset of phos.Ser/Thr-Pro-containing proteins using its protein-targeting WW domain and isomerizes only specific phos.Ser/Thr-Pro bonds, which cannot be effectively catalyzed by other known PPIases.
Pin1-catalyzed conformational regulation can control a spectrum of activities of many key regulators in diverse cellular processes such as cell growth, genotoxic and other stress responses, immune response, germ cell development, neuronal differentiation and survival. Pin1 has emerged as a novel molecular timer that modulates its multiple targets at various steps of a given cellular process to synergistically control the amplitude and duration of a cellular response or process. Importantly, Pin1 is tightly regulated by multiple levels and its deregulation has an important role in a growing number of pathological conditions, including cancer, Alzheimer's disease, aging, asthma and microbial infection, providing a potentially new therapeutic option.
The goal of this screen is to find small-molecule inhibitors of Pin1 using a fluorescence polarization competition assay. A HiFluor-488-labeled peptide binds to the active site of Pin1 and can be displaced by compounds. Compounds were screened as a concentration-titration series that ranged from 57 uM to 0.7 nM.
NCGC Assay Protocol Summary:
Pin1 (0.6 uM) was dispensed into black, solid 1536-well plates at 2 uL/well in 10 mM HEPES (pH 7.5), 10 mM NaCl, 0.01% Tween20, 1 mM DTT, and 1% glycerol. Then, 23 nL of compounds or DMSO were delivered to each well using a pin tool. Two uL of Pin1-1b-HiFluor488 peptide (10 mM HEPES (pH 7.5), 10 mM NaCl, 0.01% Tween20, 1 mM DTT, and 1% glycerol, 0.02 uM Pin1-1b-HiFluor488) was then dispensed, and plates were incubated at room temperature for 10 min. The plates were measured on a ViewLux plate reader for fluorescence polarization signal using a 480/20 nM nm excitation filter and 540/25 nM nm S and P emission filters with a 20 second exposure. The %Activity was determined from the corrected fluorescence polarization values. Unlabeled Pin1-1c peptide was used as a control (3.5 mM two-fold serial; 20 uM final concentration) along with a 1x (0.3 uM) and 0x (no-enzyme) Pin1 enzyme control to normalize %Activity of identified inhibitors; 0x enzyme values corresponded to 100%Activity (full inhibition), while 1x Pin1 enzyme values were used to normalize 0%Activity (no inhibition).
Concentration-response curves were fitted to the signals arising from the resulting fluorescence polarization. The concentration-effect curves were then classified based on curve quality (r2), response magnitude and degree of measured activity, and compounds were subsequently categorized based on their curve class.
Keywords: Peptidyl prolyl isomerase, Pin1, fluorescence polarization, MLSMR, MLPCN, NIH Roadmap, qHTS, NCGC

Chain of Peptidyl-prolyl cis-trans isomerase NIMA-interacting 1 (Homo sapiens) (Q13526 whole entry, looked up): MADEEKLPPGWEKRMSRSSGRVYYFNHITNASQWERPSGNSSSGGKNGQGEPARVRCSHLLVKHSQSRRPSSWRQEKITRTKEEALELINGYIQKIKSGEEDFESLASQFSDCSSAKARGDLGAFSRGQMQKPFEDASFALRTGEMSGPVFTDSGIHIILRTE

activity, negative = inhibition, inactive:
COc1cc(C(=O)N2CCN(c3ccc(Nc4ccc(C)cc4)nn3)CC2)cc(OC)c1OC 10.4%, COC(=O)C(CC(C)C)NS(=O)(=O)c1cc(Br)ccc1Br (stereo unspecified) -1.84%, O=C(NCc1nnc(C(=O)Nc2ccc(C(F)(F)F)cc2Cl)o1)c1ccccc1 4.91%, CCN(CC)/[N+]([O-])=N/Oc1cc(O/[N+]([O-])=N/N2CCCC2CO)c([N+](=O)[O-])cc1[N+](=O)[O-] (stereo unspecified) -3.49%, Cc1ccc(-c2nc3ccccn3c2Nc2c(C)cccc2C)o1 -3.86%, CCCc1nn2c(=O)cc(COC(=O)c3ccc(NC(=O)C(C)Oc4ccccc4)cc3)nc2s1 (stereo unspecified) -8.84%, COc1cc(OC)c2c(C)cc(=O)oc2c1C(CCN1CCCCC1)c1ccc(N(C)C)cc1 (stereo unspecified) 0.75%, COc1ccccc1Cc1nc2ccccc2nc1SCC(=O)N1CCCc2ccccc21 -0.247%, C=C1CCN(Cc2ccc(OC)cc2)S(=O)(=O)c2ccccc21 -0.748%, COc1ccc(C2Nc3ccccc3C(=O)N2Cc2ccc(CNC(=O)CO)cc2)cc1COc1ccc(NC(C)=O)cc1 (stereo unspecified) 21.7%, COc1ccc(C2Nc3ccccc3C(=O)N2Cc2ccc(Cl)cc2)cc1COc1ccc(NC(C)=O)cc1 (stereo unspecified) 7.36%, CCOC(=O)c1cccc(NC(=O)Cn2cnc3nc4c(cc3c2=O)CCCC4)c1 -0.357%, COc1cccc(C2C(C(=O)Nc3ccc(C)cc3C)=C(C)Nc3c(C(=O)Nc4ccccc4)cnn32)c1 (stereo unspecified) 11.3%, CCCCS(=O)(=O)c1oc(-c2cccs2)nc1S(=O)(=O)c1ccccc1 14.3%, Cc1ccc(-c2nnc3c4ccccc4c(C)nn23)cc1NC(=O)c1cccc(Br)c1 -5.3%, Cc1cccc2c1-c1sc(C(=O)Nc3ccc(F)cc3F)cc1CO2 -0.856%, CN1CCOc2cc(S(=O)(=O)N3CCN(S(=O)(=O)c4c(F)cccc4F)CC3)cnc21 -1.45%, Cc1cc(C)n2ncc(C(=O)Nc3cccc(C#N)c3)c2n1 1.24% [at 28.7 µM], CC1CCCN(S(=O)(=O)c2ccc3[nH]c(=O)cc(C(=O)NCCc4ccc(Cl)cc4)c3c2)C1 (stereo unspecified) -5.21%, COc1ccc(-c2ccc3ncnc(NCc4cccs4)c3c2)cc1OC 0.753%, CC(=O)N1c2ccccc2CC1C(=O)N1CCN(c2ccc(F)cc2)CC1 (stereo unspecified) -8.41%, Cc1ccc(Cl)cc1NC(=O)Cc1ccc(-n2c(C)nc3cccnc32)cc1 20.3%, N#Cc1ccc(OC2=NS(=O)(=O)c3ccccc32)cc1 -6.79%, CCCOc1ccc(NC(=O)CC2C(=O)N(c3ccccc3)C(=O)N2Cc2ccco2)cc1 (stereo unspecified) 1.04%, O=C1NS(=O)(=O)c2ccccc21 -0.655%, Cc1cc2c(s1)c1cnn(Cc3c(F)cccc3Cl)c(=O)c1n2C -0.0245%, O=C(OCC#CCSc1nnc(-c2ccco2)o1)c1ccc(F)cc1 -1.5%, Cc1cccc(CNC(=O)c2cnc3sc(N4CCCCC4)nn3c2=O)c1 -0.196%, Cc1ccc(Cn2ncc3c4sc(C)cc4n(C)c3c2=O)c(C)c1 2.78%, Cc1nn2c(=O)cc(COC(=O)c3ccccc3NC(=O)COc3ccccc3C)nc2s1 1.55%, CC(CNC(=O)c1nnc(Cc2cccc(F)c2)o1)c1ccccc1 (stereo unspecified) -7%, O=C(O)c1ccc2c(c1)N(Cc1ccc(F)cc1)C(=O)c1ccccc1S2=O (stereo unspecified) 0.384%, COCCNS(=O)(=O)c1cc(-c2nn3c(C)nnc3c3ccccc23)ccc1C -2.33%, NC(=O)C1CCN(c2ncc(-c3ccc(Cl)cc3)s2)CC1 6.84%, CCOc1ccc(NC(=O)C(=O)NCCc2csc3nc(-c4ccccc4F)nn23)cc1 14.9%, COc1cc(Cl)c(C)cc1Nc1nnc(-n2nc(C)cc2C)c2ccccc12 0.488%, Cc1ccc(S(=O)(=O)N2CCN(c3nc(-n4cnc5ccccc54)nc4ccccc34)CC2)cc1 -7.59%, NC(=O)C1CCN(c2cc(-c3ccc4c(c3)OCCCO4)ncn2)CC1 0.493%, COc1ccc(CCC(=O)NCc2ccc3c(c2)CCN3C(=O)c2ccc(F)cc2)cc1 -7.47%, COc1ccc(Cl)cc1NC(=O)CSc1nc2ccccc2c2nc(-c3ccccc3)nn12 -6.43%, COc1ccc(C2Nc3ccccc3C(=O)N2Cc2ccco2)cc1COc1cccc(NC(C)=O)c1 (stereo unspecified) 47.2%, CC1CCC2(CC1)N=C(c1ccccc1)C(=O)N2CC(=O)Nc1ccc(F)c(Cl)c1 (stereo unspecified) 1.13%, O=C1CC(c2ccccc2)CC2=C1C(c1ccco1)n1nc(C(F)(F)F)nc1N2 (stereo unspecified) -3.33%, CCCN1CCC(=O)N(C(CSc2ccc(OC)cc2)Cc2ccccc2)CC1 (stereo unspecified) -9.3%, COc1ccc(C2=Nn3c(nnc3-c3ccccc3O)SC2)cc1 9.34%, CCCc1cc(=O)n2[nH]c(NCc3ccc(CC)cc3)nc2n1 -1.99%, Cc1ccc2[nH]c3c(=O)n(CC(=O)NC(C)C)ncc3c2c1 5.47%, C=C1CCN(C(CC(C)C)C(=O)NCc2cc(OC)c(OC)c(OC)c2)S(=O)(=O)c2ccccc21 (stereo unspecified) 3.4%, Cc1ccc(S(=O)(=O)NC(N)=NCCC[C@@H](NC(=O)CNC(=O)c2ccccc2)C(=O)Nc2cc(C(F)(F)F)ccc2Cl)cc1 4.14%, COc1ccc(N2CCN(S(=O)(=O)c3ccc4c(c3)CC(=O)N4)CC2)cc1 31.3% [at 230 µM], CCN(CC)S(=O)(=O)c1ccc2c(c1)N(CC(=O)NCc1ccccc1)C(=O)CS2 -0.42%, C#CCOc1ccc(C2CC(=O)Nc3c2c(C)nn3-c2nc(C)cc(C)n2)cc1 (stereo unspecified) -7.62%, C=C1CCN(C(CC(C)C)C(=O)N2CCOCC2)S(=O)(=O)c2ccccc21 (stereo unspecified) 11.6%, COc1ccc(C2/C=C\CN(Cc3ccco3)C(C)C(=O)N2Cc2ccc(F)cc2)cc1 (stereo unspecified) 25.5%, CCCCN(C)CCCNC(=O)CN1N=C(c2ccc(OC)cc2)CCC1=O 2.62%, Cc1cccc(C(=O)NCCc2nc3ccccc3n2Cc2ccccc2Cl)c1 -1.58%, COc1ccc(CN(Cc2ccccc2)C(=O)c2ccc(O)cc2)cc1COc1ccc(NC(C)=O)cc1 7.88%, COc1cc(F)c(S(=O)(=O)N2CCCN(S(=O)(=O)c3ccc(N)cc3)CC2)c(F)c1 0.343%, O=S(=O)(NCCc1nnc2ccc(SCc3ccc(Cl)cc3Cl)nn12)c1ccccc1 -1.54%, COC(=O)c1ccccc1NC(=O)c1ccc(C#N)cc1 5.67%, CCCC(=O)Nc1cc(C(=O)NCc2ccc(OC)cc2)ccc1S(=O)(=O)c1ccc(Cl)cc1 8.08%
